Compound activity (PubChem)
This is a sample that favours compounds with a hit; in the whole collection about 19% have one here.
HT1080NT lethal = kills 2HG-producing HT-1080-NT fibrosarcoma cells; HT-1080-NT fibrosarcoma viability, CellTiter-Glo ATP luminescence, 48 h; Potency, µM (series often up to 46.1 µM), hits mostly cytotoxic; 360,000 tested, 1.6% active; AID 686970;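 further: NT is the 2HG producing partner of a matched IDH1 knockdown line; nearly all actives have a fitted effect of over 55% in size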
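A 48-hour cytotoxicity screen used HT-1080-NT cells plated 2 hours before compound delivery. ATP-based CellTiter-Glo luminescence measured viability, normalized to DMSO and no-cell controls.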
HT1080 IDH1KD tx = kills HT-1080 cells with IDH1 knockdown | HT-1080 IDH1 knockdown viability, ATP luminescence, 48 h | Potency, µM (top dose mostly 46.1 µM), hits mostly cytotoxic | 360,000 tested, 2% active
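HT-1080-IDH1KD cells (IDH1 knocked down), 750/well in RPMI with 5% FBS, treated with compound 48 h at 37 degrees C. Viability by CellTiter-Glo luminescence, normalised to DMSO and no-cell wells; concentration-response curves classed.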
IL1B secr inh = inflammasome signaling inhibition, IL-1 beta readout. 360,000 tested, 4.7% active. activity change, % at 57.5 µM. THP-1 LPS/ATP IL-1B secretion, AlphaLISA, 16 h; active compounds read low; in the data active means activity change below about -50%; inconclusive means mostly about -30% to -49%
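THP-1 cells pretreated 1 hr with compounds (up to 57.5 uM final), then stimulated with LPS (250 ng/mL final) plus ATP (1.25 mM final); secreted IL-1B measured by AlphaLISA after 16 hr, decreased signal indicating inhibition.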
DT40 TDP1 CPT = DT40-hTDP1 cell growth loss with CPT; chicken DT40 Tdp1-/-;hTDP1 cells + 20 nM CPT, ATP luminescence, 48 h; Potency, µM (doses to about 46.2 µM), actives largely listed as inhibitors; 420,000 tested, 12% active; AID 686979; further: nearly all actives have a fitted effect of over 55% in size
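Cell growth measured by CellTiter-Glo luminescence after a minimum 48 h, 37 C compound exposure with 20 nM CPT in Tdp1-knockout DT40 cells stably expressing hTDP1, seeded 400/well; qHTS titration format.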
TDP1 cell noCPT = qHTS for Inhibitors of human tyrosyl-DNA phosphodiesterase 1 (TDP1): qHTS in cells in absence of CPT | 420,000 tested, 15% active | AID 686978, 2013 | Potency, µM (top dose mostly 46.2 µM), usual class: inhibitors | DT40 Tdp1-/- hTDP1 cells, no CPT, ATP luminescence, 48 h; further: nearly all actives have a fitted effect of over 55% in size
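No-CPT arm: Tdp1-/-;hTDP1 DT40 cells (400/well) plus compounds, incubated ≥48 hr at 37 °C. Readout CellTiter-Glo luminescence.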
Of the large screens only hits and unclear results are named; the others gave an inactive call. Unless noted, the call rests on the fitted dose curve; in most records, active means well fitted curve in the direction sought with a large enough effect; inconclusive means small, poorly fitted or top-dose-only effect, or another doubt; inactive means no such curve, though single readings can be large; an effect the other way counts as inactive or inconclusive.

O=C(Nc1ccc2nc(-c3cccs3)[nH]c2c1)c1ccco1	DT40 TDP1 CPT inconclusive, TDP1 cell noCPT inconclusive
COc1ccccc1CNC(=O)c1ccc(-c2nc(CS(=O)(=O)c3ccc(C)cc3)c(C)o2)cc1	DT40 TDP1 CPT inconclusive, TDP1 cell noCPT 23µM (no result: HT1080NT lethal, HT1080 IDH1KD tx, IL1B secr inh)
COc1cc(C(=O)COC(=O)c2ccc3c(c2)OCCO3)cc(OC)c1OC	HT1080NT lethal inconclusive, HT1080 IDH1KD tx inconclusive, DT40 TDP1 CPT 14.6µM, TDP1 cell noCPT inconclusive
CCC(NC(=O)CC[C@H]1O[C@@H](n2cc(C)c(=O)[nH]c2=O)C[C@@H]1O)c1ccccc1 (stereo partly specified)	none
CCCCN1C(=O)C(CC(=O)NCCN2CCOCC2)CC(C(=O)N2CCOCC2)=C1C (stereo unspecified)	none
CC(Oc1ccc2ccc(=O)oc2c1)C(=O)c1ccccc1 (stereo unspecified)	none
CN1CCc2c(OCC(=O)N3CCCc4ccccc43)cccc2C1=O	TDP1 cell noCPT 29µM
CCN(CC)CCCNC(=O)c1c(C)oc2ncnc(N3CCOCC3)c12	none (no result: HT1080NT lethal, HT1080 IDH1KD tx, IL1B secr inh)
CC(=O)c1cccc(-c2cnc3c(NC=O)cc(-c4ccc(C(=O)N5CCOCC5)cc4)cn23)c1	HT1080NT lethal inconclusive, DT40 TDP1 CPT inconclusive, TDP1 cell noCPT inconclusive
NC(=O)c1ccccc1NC(=O)C(c1ccccc1)c1ccccc1	DT40 TDP1 CPT inconclusive, TDP1 cell noCPT 29µM
CC(=O)O[C@]1(C(C)=O)CC[C@H]2[C@@H]3C=C(Cl)C4=CC(=O)[C@@H]5C[C@@H]5[C@]4(C)[C@H]3CC[C@@]21C	DT40 TDP1 CPT inconclusive, TDP1 cell noCPT 21µM
c1ccc2c(N3CCCCC3)ncnc2c1	DT40 TDP1 CPT inconclusive, TDP1 cell noCPT 21µM
COC(=O)c1c(C(=O)OC)n(CCCN)c2ccc(C)cc12	HT1080NT lethal inconclusive, HT1080 IDH1KD tx inconclusive, IL1B secr inh inconclusive, DT40 TDP1 CPT 23µM, TDP1 cell noCPT 13µM
O=C(O)c1cc(N=Nc2c(O)ccc3ccccc23)cc(C(=O)O)c1	none
C[C@@]12C(=O)Nc3cc(Cl)ccc3C(=O)N1[C@H]1c3cc(Cl)ccc3OC[C@@H]1[C@@H]2c1ccccc1	HT1080NT lethal inconclusive, HT1080 IDH1KD tx inconclusive, DT40 TDP1 CPT 18µM, TDP1 cell noCPT inconclusive
COc1ccc(OCc2nnc(SC(C)C(=O)Nc3nccs3)n2-c2ccccc2)cc1 (stereo unspecified)	DT40 TDP1 CPT inconclusive
CN(C)/C=N/C(=S)Nc1ccc(Cl)cc1Cl	IL1B secr inh -77.1, TDP1 cell noCPT inconclusive
Cc1nc(N2CCN(S(=O)(=O)c3ccccc3C#N)CC2)c2c(-c3ccccc3)csc2n1	DT40 TDP1 CPT inconclusive, TDP1 cell noCPT 13µM
CC(C)CCN(C(=O)CNC(=O)c1ccco1)C(C(=O)NC1CCCCC1)c1cccnc1 (stereo unspecified)	none
COc1ccc(N(CC(=O)NCc2ccco2)C(=O)CCC(=O)Nc2ccccn2)cc1	none
Cc1nn(-c2ccccc2)c2c1C(O)n1c(nc3ccccc31)S2 (stereo unspecified)	IL1B secr inh -86.0, DT40 TDP1 CPT 14.6µM, TDP1 cell noCPT 15.8µM
COc1ccc(C(=O)C2CCCN(C(=O)c3ccnn3C)C2)c(C)c1 (stereo unspecified)	none
COC(=O)c1ccc2c(=O)n(CCN3CCOCC3)c(SCC(=O)Nc3ccccc3Cl)nc2c1	DT40 TDP1 CPT inconclusive, TDP1 cell noCPT inconclusive
CCOc1ccc(NC(=O)CC2C(=O)N(c3cccc(C)c3)C(=O)N2CCC2=CCCCC2)cc1 (stereo unspecified)	DT40 TDP1 CPT inconclusive, TDP1 cell noCPT 23µM (no result: HT1080NT lethal, HT1080 IDH1KD tx, IL1B secr inh)
O=C(NCC1CCCO1)C(C(=O)c1ccc(F)cc1)n1ccccc1=O (stereo unspecified)	DT40 TDP1 CPT inconclusive, TDP1 cell noCPT 23.1µM
COc1ccc(-c2nc3ccc(C)cn3c2Cc2ccc(C)cc2)cc1OC	DT40 TDP1 CPT 23.1µM, TDP1 cell noCPT 14.6µM
COc1ccc(N2CCN(C(CNC(=O)C(=O)NCc3cccs3)c3ccco3)CC2)cc1 (stereo unspecified)	none
Cc1ccc(-n2ncc3c(N4CCCC4)ncnc32)c(C)c1	none
CNc1nc(N2CCCN(C)CC2)nc2cc(OC)c(OC)cc12	DT40 TDP1 CPT 14µM, TDP1 cell noCPT 11µM (no result: IL1B secr inh)
O=C(Nc1nc(-c2ccccn2)cs1)c1ccco1	HT1080NT lethal inconclusive, DT40 TDP1 CPT 5.2µM, TDP1 cell noCPT 1.6µM
O=Cc1cccc(OCc2cccc3ccccc23)c1	HT1080NT lethal inconclusive, HT1080 IDH1KD tx inconclusive, IL1B secr inh inconclusive, DT40 TDP1 CPT 4.11µM, TDP1 cell noCPT 2.59µM
CCn1c(COc2ccc(=O)n(-c3ccccc3)n2)nnc1SCc1ccc(C)cc1	TDP1 cell noCPT inconclusive
COc1ccc(NC(=O)CSC2=Nc3ccccc3C3=NC(CCC(=O)NCCc4ccccc4)C(=O)N23)cc1 (stereo unspecified)	none (no result: HT1080NT lethal, HT1080 IDH1KD tx, IL1B secr inh)
COc1cc(F)ccc1S(=O)(=O)N1CCN(c2ccccc2)CC1	none
CCOc1ccc(C2SCC(=O)N2c2c(C)n(C)n(-c3ccccc3)c2=O)cc1 (stereo unspecified)	none
COc1cc(N=c2ssnc2Cl)cc(OC)c1	IL1B secr inh inconclusive, DT40 TDP1 CPT 10µM, TDP1 cell noCPT 13µM
C[C@H](NC(=O)c1ccco1)C(=O)Nc1nc(-c2ccccn2)cs1	DT40 TDP1 CPT inconclusive, TDP1 cell noCPT 13µM
COc1ccc(N2CCN(CCNC(=O)Nc3ccc(C)c(Cl)c3)CC2)cc1	HT1080 IDH1KD tx inconclusive, DT40 TDP1 CPT 23µM, TDP1 cell noCPT 16µM
CCN(CC)C(=S)SC1CCCCN(C(=O)c2ccccc2)C1=O (stereo unspecified)	DT40 TDP1 CPT 18.4µM
Cc1ccc(NC(=O)CSc2ccccc2NC(=O)c2ccccc2Cl)cc1Cl	DT40 TDP1 CPT inconclusive, TDP1 cell noCPT 18µM
CCN(C(=O)Nc1cn(CC(C)C)c(=O)c2ccccc12)c1cc(C)ccc1C	DT40 TDP1 CPT 9.2µM, TDP1 cell noCPT 9.2µM (no result: HT1080NT lethal, HT1080 IDH1KD tx, IL1B secr inh)
